According to publication PMC5913336, “True equilibrium measurement of transcription factor-DNA binding affinities using automated polarization microscopy”:

Biological target: T1, Kni (Drosophila melanogaster, UniProt P10734 2-102)
T1 sequence: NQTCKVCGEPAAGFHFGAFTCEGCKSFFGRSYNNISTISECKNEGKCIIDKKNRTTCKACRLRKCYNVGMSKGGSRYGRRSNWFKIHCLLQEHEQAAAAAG
Assay: FP; 33 mM phosphate pH 7.0, 90 mM NaCl, 0.01% Tween 20, 0.1 mM DTT, 0.5% agarose; room temperature
Conditions: tags: N-GST (pGEX-6P-1, kept); dsDNA, one strand shown

Sequence | binding signal
CAAAACTAGAGCAAT | 2.66 Kd / Kd of best base at the position
CAAAACTAGAGCTCT | 7.77 Kd / Kd of best base at the position
CAAAACTAGATCACT | 1.39 Kd / Kd of best base at the position
CAAAACTAGAGGACT | 36 Kd / Kd of best base at the position
CAAATCTAGAGCACT | 2.46 Kd / Kd of best base at the position
CAAAACTAGAGCAGT | 2.97 Kd / Kd of best base at the position
AAAAACTAGAGCACT | 1.14 Kd / Kd of best base at the position
CAAAACTAGAGCATT | 2.42 Kd / Kd of best base at the position
CAAAACTAGAGCACA | 2.62 Kd / Kd of best base at the position
CAAAACTACAGCACT | 52.4 Kd / Kd of best base at the position
CAAAACGAGAGCACT | 3.56 Kd / Kd of best base at the position
CAAAACTAGAACACT | 3.87 Kd / Kd of best base at the position
CAAAACTAGAGCACC | 2.3 Kd / Kd of best base at the position
CAAAACTAGAGCACG | 2.74 Kd / Kd of best base at the position
CAAAACTAAAGCACT | 8.43 Kd / Kd of best base at the position
CTAAACTAGAGCACT | 1.45 Kd / Kd of best base at the position
GAAAACTAGAGCACT | 1.36 Kd / Kd of best base at the position
CAGAACTAGAGCACT | 1.99 Kd / Kd of best base at the position

Sequence | binding signal
CAAGACTAGAGCACT | 9.44 Kd / Kd of best base at the position
CAAAACTAGAGTACT | 5.23 Kd / Kd of best base at the position
CAAAACTAGAGCGCT | 3.42 Kd / Kd of best base at the position
CAAAACTAGCGCACT | 9.49 Kd / Kd of best base at the position
CAAAACAAGAGCACT | 7.6 Kd / Kd of best base at the position
CAAAACCAGAGCACT | 2.45 Kd / Kd of best base at the position
CAAAAGTAGAGCACT | 1.65 Kd / Kd of best base at the position
CAAAACTAGAGCCCT | 12.1 Kd / Kd of best base at the position
CAAAACTAGACCACT | 3.9 Kd / Kd of best base at the position
CAACACTAGAGCACT | 31.8 Kd / Kd of best base at the position
CAAACCTAGAGCACT | 16.3 Kd / Kd of best base at the position
CAAAACTTGAGCACT | 25.5 Kd / Kd of best base at the position
CAAAAATAGAGCACT | 2.52 Kd / Kd of best base at the position
CAAAACTGGAGCACT | 1.5 Kd / Kd of best base at the position
CAAAGCTAGAGCACT | 16.3 Kd / Kd of best base at the position
CGAAACTAGAGCACT | 1.31 Kd / Kd of best base at the position
CATAACTAGAGCACT | 1.93 Kd / Kd of best base at the position
CCAAACTAGAGCACT | 1.71 Kd / Kd of best base at the position

Biological target: T2, Pan (Drosophila melanogaster, UniProt P91943 258-356)
T2 sequence: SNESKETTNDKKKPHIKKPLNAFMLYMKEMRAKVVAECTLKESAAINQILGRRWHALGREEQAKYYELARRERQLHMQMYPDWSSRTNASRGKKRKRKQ
Assay: as above
Conditions: tags: N-GST (pGEX-6P-1, kept); dsDNA, one strand shown

Sequence | binding signal
AGTCTTTGATAAC | 4.04 Kd / Kd of best base at the position
AGTCTTTGATGAA | 1.49 Kd / Kd of best base at the position
AGTCTTTGATAAT | 1.35 Kd / Kd of best base at the position
